# From PubChem BioAssay (Tox21)
# Results filed as inconclusive are left out. A call without a number means that no potency is given here. A number with no mark means an inactive call. Activity calls are given as the source filed them. Unless noted, the call rests on the fitted dose curve; in most records, active means well fitted curve in the direction sought with a large enough effect in the repeat runs; inconclusive means weak or mixed curves; inactive means no such curve, though single readings can be large; an effect the other way counts as inactive or inconclusive.
# Legend:
# [1] = molecular target: Retinoic acid receptor RXR-alpha (Homo sapiens) (UniProt P19793); assay: qHTS assay to identify small molecule agonists of the RXR signaling pathway (AID 1159527; calls by dose curve; further: nearly all actives have a fitted effect of over 35% in size)
# Chain of Retinoic acid receptor RXR-alpha (Homo sapiens) (P19793 whole entry, looked up): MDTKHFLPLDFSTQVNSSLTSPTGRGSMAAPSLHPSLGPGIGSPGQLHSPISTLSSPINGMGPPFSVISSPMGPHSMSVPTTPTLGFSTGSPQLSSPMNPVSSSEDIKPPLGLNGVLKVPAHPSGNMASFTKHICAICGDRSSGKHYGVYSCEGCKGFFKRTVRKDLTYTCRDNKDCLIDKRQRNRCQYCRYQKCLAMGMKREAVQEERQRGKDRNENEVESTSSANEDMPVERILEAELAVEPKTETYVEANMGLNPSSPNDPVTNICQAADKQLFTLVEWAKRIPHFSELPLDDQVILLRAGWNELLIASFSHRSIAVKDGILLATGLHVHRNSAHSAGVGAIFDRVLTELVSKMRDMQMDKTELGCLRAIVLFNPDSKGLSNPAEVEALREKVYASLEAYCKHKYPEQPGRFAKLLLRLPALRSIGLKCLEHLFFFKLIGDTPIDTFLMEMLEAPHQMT
# Outline: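 Agonist mode; 9-cis retinoic acid positive control. HEK 293T UAS-bla reporter cells, 2% charcoal-stripped FBS, 16 hr compound exposure at 37 C/5% CO2. LiveBLAzer B/G FRET substrate 2 hr RT; ex 405, em 460/530 nm.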
# [2] = qHTS assay to identify small molecule agonists of the RXR signaling pathway - cell viability counter screen (AID 1159529); further: nearly all actives have a fitted effect of over 50% in size
# Outline: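 Luminescence from CellTiter-Glo (30 min, RT) measured viability in the same wells as the beta-lactamase reporter readout. Cells: GeneBLAzer RXR-alpha HEK 293T, 2% charcoal-stripped FBS. Compound exposure 16 hr, 37 C.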
# [3] = qHTS assay to identify small molecule antagonists of the retinoid acid receptor (RAR) signaling pathway - cell viability counter screen (AID 1159551); further: nearly all actives have a fitted effect of over 35% in size
# Outline: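 Cells (C3RL4) are plated, incubated overnight, dosed with compound in DMSO, then given retinol at 1 uM final. After 6 h at 37 C, CellTiter-Glo is added and luminescence read following 30 min at room temperature.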
# [4] = qHTS assay to identify small molecule antagonists of the retinoic acid receptor (RAR) signaling pathway (AID 1159552; further: nearly all actives have a fitted effect of over 50% in size; further: potency means the concentration at half of the fitted maximal effect)
# Outline: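 Luminescence from a RARE luciferase reporter in C3RL4 cells served as read-out. Cells received compounds together with 1 uM final retinol and incubated 6 hr at 37 C before detection reagent was added for 30 min at room temperature.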
# [5] = qHTS assay to identify small molecule agonists of the retinoic acid receptor (RAR) signaling pathway (AID 1159553); details: C3RL4 RARE luciferase reporter, agonist, 6 h; activation: at 73.3 µM (top of the series)
# Outline: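 Seed C3RL4 reporter cells at 1,000 per well and incubate overnight at 37 C. Add compounds in DMSO, incubate 6 hr. Add luciferase reagent, wait 30 min at room temperature, read luminescence.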
# [6] = qHTS assay to identify small molecule antagonists of the estrogen related receptor (ERR) signaling pathway from Tox21 library - cell viability counter screen (AID 1224834); further: nearly all actives have a fitted effect of over 30% in size
# Outline: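 ERR cells, 2,000/well; 6 h settle at 37 C/5% CO2; pin-tool compound transfer in DMSO; 17.5 h at 37 C; CellTiter-Fluor, 30 min; fluorescence intensity.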
# [7] = molecular target: Luciferin 4-monooxygenase (Photinus pyralis) (UniProt P08659); assay: qHTS assay to identify small molecule inhibitors of firefly luciferase (AID 1224835); further: nearly all actives have a fitted effect of over 25% in size
# Chain of Luciferin 4-monooxygenase (Photinus pyralis) (P08659 whole entry, looked up): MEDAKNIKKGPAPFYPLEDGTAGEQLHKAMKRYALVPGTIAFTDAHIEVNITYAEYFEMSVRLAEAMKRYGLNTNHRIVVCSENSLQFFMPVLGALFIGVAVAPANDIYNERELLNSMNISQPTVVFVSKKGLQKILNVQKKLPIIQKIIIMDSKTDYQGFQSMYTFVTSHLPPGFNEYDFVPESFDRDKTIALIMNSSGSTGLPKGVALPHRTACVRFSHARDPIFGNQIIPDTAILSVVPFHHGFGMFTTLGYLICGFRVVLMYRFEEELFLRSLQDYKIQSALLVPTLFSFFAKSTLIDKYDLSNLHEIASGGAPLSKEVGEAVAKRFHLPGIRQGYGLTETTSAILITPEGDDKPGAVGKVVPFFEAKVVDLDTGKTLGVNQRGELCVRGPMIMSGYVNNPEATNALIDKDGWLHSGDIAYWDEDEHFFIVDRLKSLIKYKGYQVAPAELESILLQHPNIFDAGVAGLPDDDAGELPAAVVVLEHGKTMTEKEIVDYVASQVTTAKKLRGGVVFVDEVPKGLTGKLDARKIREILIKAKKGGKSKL
# Outline: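 Quantitative HTS format; KM concentrations of both substrates. Purified P. pyralis FLuc activity quantified from luminescence images.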
# [8] = qHTS assay to identify small molecule agonists of the constitutive androstane receptor (CAR) signaling pathway - cell viability counter screen (AID 1224836); further: nearly all actives have a fitted effect of over 45% in size
# Outline: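 Viability read-out: CellTiter-Fluor fluorescence after 23 h compound exposure at 37 C/5% CO2 in double-stable HepG2-CYP2B6-hCAR cells, with PK11195 present at 0.75 uM final; compounds tested in 15-point titration.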
# [9] = qHTS assay to identify small molecule antagonists of the constitutive androstane receptor (CAR) signaling pathway - cell viability counter screen (AID 1224837); further: nearly all actives have a fitted effect of over 45% in size
# Outline: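 Viability was measured with CellTiter-Fluor in a HepG2 line carrying stably transfected hCAR and a CYP2B6-2.2kb construct. Cells were exposed for 23 hr at 37 C to 15 compound concentrations with 50 nM CITCO as agonist.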
# [10] = qHTS assay to identify small molecule antagonists of the estrogen related receptor signaling pathway with the pleiotropic PPARgamma coactivator (PGC) from Tox21 10K library - cell viability counter screen (AID 1224840; active means well fitted cell-killing curve with a large enough effect in the repeat runs, not every such curve was filed as active; further: nearly all actives have a fitted effect of over 40% in size)
# Outline: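 Multiplexed viability counter screen in the PGC/ERR cell line: cells treated with DMSO-dissolved compounds for 17.5 hours at 37 C, then viability measured as CellTiter-Fluor fluorescence.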
# [11] = molecular target: Thyrotropin receptor (Homo sapiens) (UniProt P16473); assay: qHTS assay to identify small molecule agonists of the thyroid stimulating hormone receptor (TSHR) signaling pathway (AID 1224843; calls by dose curve; further: nearly all actives have a fitted effect of over 45% in size)
# Chain of Thyrotropin receptor (Homo sapiens) (P16473 whole entry, looked up): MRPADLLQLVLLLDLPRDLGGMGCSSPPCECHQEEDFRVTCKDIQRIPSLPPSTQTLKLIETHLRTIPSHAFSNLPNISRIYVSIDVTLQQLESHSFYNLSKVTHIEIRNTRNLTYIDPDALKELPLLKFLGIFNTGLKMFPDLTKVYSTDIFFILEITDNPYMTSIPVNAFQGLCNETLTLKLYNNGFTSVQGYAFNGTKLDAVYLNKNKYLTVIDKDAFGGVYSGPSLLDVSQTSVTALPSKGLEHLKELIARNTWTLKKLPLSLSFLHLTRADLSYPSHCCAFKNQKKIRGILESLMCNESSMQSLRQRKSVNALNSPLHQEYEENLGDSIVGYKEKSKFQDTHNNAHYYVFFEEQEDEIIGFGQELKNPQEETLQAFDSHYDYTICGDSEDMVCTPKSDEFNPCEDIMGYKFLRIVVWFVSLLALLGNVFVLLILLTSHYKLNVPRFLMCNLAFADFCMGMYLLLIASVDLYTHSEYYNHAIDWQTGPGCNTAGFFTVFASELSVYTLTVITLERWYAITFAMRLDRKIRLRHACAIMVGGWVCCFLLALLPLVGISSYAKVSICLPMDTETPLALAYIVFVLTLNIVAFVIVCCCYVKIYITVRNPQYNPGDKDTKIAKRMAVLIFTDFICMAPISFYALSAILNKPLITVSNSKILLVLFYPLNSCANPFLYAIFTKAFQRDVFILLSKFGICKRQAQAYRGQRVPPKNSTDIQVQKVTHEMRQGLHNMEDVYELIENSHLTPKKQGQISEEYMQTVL
# Outline: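 Using 15 concentrations per compound in triplicate, cAMP production was monitored in TSHR-HEK293 cells after 30 min compound incubation at RT; HTRF reagents followed, with fluorescence intensity recorded after 1 h.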
# [12] = qHTS assay to identify small molecule agonists of the hypoxia (HIF-1) signaling pathway - cell viability counter screen (AID 1224844; calls by dose curve; further: nearly all actives have a fitted effect of over 50% in size)
# Outline: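 Cytotoxicity was measured in parallel with the HRE-driven beta-lactamase readout: after 17 hrs of compound exposure at 37C, HRE-bla ME-180 cells received CellTiter-Glo and luminescence was recorded 30 min later.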
# [13] = qHTS assay to identify small molecule agonists of H2AX (AID 1224845; active means well fitted activation curve with a large enough effect in the signal ratio in the repeat runs, not every such curve was filed as active; the % refers to the signal ratio)
# Outline: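 Wild-type CHO-K1 cells plated overnight, then exposed 3 hr at 37C to compounds at 15 concentrations (0.76% DMSO). Lysed, then HTRF anti-pH2AX(S139)-cryptate/anti-H2AX-d2 detection after 24 hr at room temperature; emissions 665 and 620 nm.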
# [14] = qHTS assay to identify small molecule agonists of the hypoxia (HIF-1) signaling pathway (AID 1224846; active means well fitted activation curve with a large enough effect in the signal ratio in the repeat runs, not every such curve was filed as active; the % refers to the signal ratio)
# Outline: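 Compounds from the Tox21 10K library, dissolved in DMSO, are tested for induction of a hypoxia response element–controlled beta-lactamase reporter in ME-180 cells. Exposure lasts 17 hrs at 37C after a 5 hr settling period, followed by CCF4-AM FRET substrate.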
# [15] = qHTS assay to identify small molecule agonists of H2AX - cell viability counter screen (AID 1224847; calls by dose curve; further: top concentration of the series differs between compounds; nearly all actives have a fitted effect of over 30% in size)
# Outline: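 CHO-K1 wt, 1000 cells/well, o/n 37C; cpds 15 conc, 3 h 37C, 0.76% DMSO; CellTiter-Glo, 30 min RT, luminescence.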
# [16] = qHTS assay to identify small molecule antagonists of the estrogen related receptor signaling pathway with the pleiotropic PPARgamma coactivator (PGC) from Tox21 10K library (AID 1224841; call rule not given here; further: actives are mostly falling curves and most rising ones were filed inactive; nearly all actives have a fitted effect of over 50% in size)
# Outline: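 Steps: plate 2,000 PGC/ERR cells per well; incubate 6 h at 37 C with 5% CO2; transfer compounds from DMSO stocks by pin tool; incubate 18 h at 37 C; add One-Glo; measure luminescence 30 min later.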
# [17] = qHTS assay to identify small molecule agonists of the estrogen related receptor signaling pathway with the pleiotropic PPARgamma coactivator (PGC) from Tox21 10K library (AID 1224842); further: nearly all actives have a fitted effect of over 15% in size
# Outline: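 PGC/ERR reporter cells (NTP line) were seeded 2,000 per well, rested 6 h at 37 C/5% CO2, then pin-dosed with compounds in DMSO for 18 h at 37 C; luciferase read by One-Glo luminescence after 30 min at room temperature.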
# [18] = qHTS assay to identify small molecule antagonists of the estrogen related receptor (ERR) signaling pathway from Tox21 library (AID 1224848); further: nearly all actives have a fitted effect of over 50% in size
# Outline: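 Tox21 10K compounds in DMSO tested for ERR pathway antagonism in NTP's ERR cell line; 18 h, 37 C exposure; ONE-Glo luminescence.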
compound,measurement,setting,value
CCOC(=O)CCc1ccccc1,Potency,[1],inactive
same,outcome,[2],inactive
same,outcome,[3],inactive
same,Potency,[4],inactive
same,Potency,[5],inactive
same,Potency,[6],inactive
same,Potency,[7],inactive
same,outcome,[8],inactive
same,Potency,[9],inactive
same,outcome,[10],inactive
same,outcome,[11],inactive
same,outcome,[12],inactive
same,outcome,[13],inactive
same,outcome,[14],inactive
same,Potency,[15],inactive
CNCc1ccccc1,Potency,[1],inactive
same,outcome,[2],inactive
same,outcome,[3],inactive
same,Potency,[4],106 nM (active)
same,Potency,[5],inactive
same,Potency,[6],inactive
same,Potency,[7],inactive
same,outcome,[8],inactive
same,Potency,[9],inactive
same,outcome,[10],inactive
same,Potency,[16],inactive
same,outcome,[17],inactive
same,outcome,[13],inactive
same,outcome,[14],inactive
same,Potency,[15],inactive
same,Potency,[18],inactive
O=C(Nc1cccc(C2=NCCN2)c1)Nc1cccc(C2=NCCN2)c1,activation,[1],1.97% [at 15.8 µM]
same,"activity change, negative = cytotoxicity",[2],12.6% [at 15.8 µM]
same,"activity change, negative = cytotoxicity",[3],1.4% [at 19 µM]
same,"activity, negative = inhibition",[4],6.53% [at 19 µM]
same,Potency,[5],inactive
same,"viability change, negative = cytotoxic",[6],1.33% [at 19 µM]
same,"activity change, negative = inhibition",[7],-1.49% [at 23.6 µM]
same,"viability change, negative = cytotoxic",[8],0.131% [at 19 µM]
same,"activity change, negative = cytotoxicity",[9],1.51% [at 19 µM]
same,"viability change, negative = cytotoxic",[10],0.87% [at 19 µM]
same,activation (H2AX phosphorylation),[13],0.307% [at 31.6 µM]
same,activation,[14],-0.385% [at 15.8 µM]
same,"activity change, negative = cytotoxicity",[15],4.49% [at 31.6 µM]
O=c1[nH]c(=O)c2[nH]c(=O)[nH]c2[nH]1,activation,[1],3.02% [at 6.98 µM]
same,"activity change, negative = cytotoxicity",[2],9.18% [at 6.97 µM]
same,"activity change, negative = cytotoxicity",[3],-0.439% [at 8.39 µM]
same,"activity, negative = inhibition",[4],2.16% [at 8.39 µM]
same,activation,[5],0.0515% [at 8.36 µM]
same,"viability change, negative = cytotoxic",[6],-1.5% [at 8.39 µM]
same,"activity change, negative = inhibition",[7],-3.23% [at 10.5 µM]
same,"viability change, negative = cytotoxic",[8],-1.86% [at 8.39 µM]
same,"activity change, negative = cytotoxicity",[9],-10.7% [at 8.39 µM]
same,"viability change, negative = cytotoxic",[10],-2.62% [at 8.39 µM]
same,activation,[11],0.91% [at 8.39 µM]
same,"activity change, negative = cytotoxicity",[12],3.89% [at 6.97 µM]
same,activation (H2AX phosphorylation),[13],0.259% [at 14 µM]
same,activation,[14],0.359% [at 7.01 µM]
same,"activity change, negative = cytotoxicity",[15],-1.7% [at 14 µM]
O=C(O)Cc1cccc(-c2cc(CCCCCCc3ccc(O[C@H]4O[C@H](CO)[C@@H](O)[C@H](O)[C@@H]4O)c(-c4cccc(CC(=O)O)c4)c3)ccc2O[C@H]2O[C@H](CO)[C@@H](O)[C@H](O)[C@@H]2O)c1,activation,[1],6.74% [at 0.29 µM]
same,"activity change, negative = cytotoxicity",[2],12.1% [at 0.29 µM]
same,"activity change, negative = cytotoxicity",[3],-1.44% [at 0.349 µM]
same,"activity, negative = inhibition",[4],-0.764% [at 0.349 µM]
same,activation,[5],0.783% [at 0.756 µM]
same,"viability change, negative = cytotoxic",[6],-1.71% [at 0.349 µM]
same,"activity change, negative = inhibition",[7],2.97% [at 0.435 µM]
same,"viability change, negative = cytotoxic",[8],5.82% [at 0.349 µM]
same,"activity change, negative = cytotoxicity",[9],5.71% [at 0.349 µM]
same,"viability change, negative = cytotoxic",[10],-0.865% [at 0.349 µM]
same,activation,[11],2.03% [at 0.349 µM]
same,"activity change, negative = cytotoxicity",[12],6.42% [at 0.29 µM]
same,activation (H2AX phosphorylation),[13],0.108% [at 0.582 µM]
same,activation,[14],-0.541% [at 0.291 µM]
same,"activity change, negative = cytotoxicity",[15],-1.18% [at 0.582 µM]
NC(Cc1c[nH]c2ccccc12)C(=O)O (stereo unspecified),Potency,[1],inactive
same,outcome,[2],inactive
same,outcome,[3],inactive
same,Potency,[4],inactive
same,Potency,[5],inactive
same,Potency,[6],inactive
same,Potency,[7],inactive
same,outcome,[8],inactive
same,Potency,[9],inactive
same,outcome,[10],inactive
same,outcome,[11],inactive
same,outcome,[12],inactive
same,outcome,[14],inactive
same,Potency,[15],inactive
CCN(CC)C(=O)C1CN2CCc3cc(OC)c(OC)cc3C2CC1OC(C)=O (stereo unspecified),Potency,[1],inactive
same,outcome,[2],inactive
same,outcome,[3],inactive
same,Potency,[4],inactive
same,Potency,[5],inactive
same,Potency,[6],inactive
same,Potency,[7],inactive
same,outcome,[8],inactive
same,Potency,[9],inactive
same,outcome,[10],inactive
same,outcome,[11],inactive
same,outcome,[13],inactive
same,outcome,[14],inactive
same,Potency,[15],inactive
Nc1ccnc(=O)[nH]1,Potency,[1],inactive
same,outcome,[2],inactive
same,outcome,[3],inactive
same,Potency,[4],inactive
same,Potency,[5],inactive
same,Potency,[6],inactive
same,Potency,[7],inactive
same,outcome,[8],inactive
same,Potency,[9],inactive
same,outcome,[10],inactive
same,outcome,[11],inactive
same,outcome,[12],inactive
same,outcome,[13],inactive
same,outcome,[14],inactive
same,Potency,[15],inactive
Cc1ccc(C(=O)C(=O)O)cc1C,Potency,[1],inactive
same,outcome,[2],inactive
same,outcome,[3],inactive
same,Potency,[4],inactive
same,Potency,[5],inactive
same,Potency,[6],inactive
same,Potency,[7],inactive
same,outcome,[8],inactive
same,Potency,[9],inactive
same,outcome,[10],inactive
same,outcome,[12],inactive
same,outcome,[13],inactive
same,outcome,[14],inactive
same,Potency,[15],inactive
